This note sets out measurements from paper PMC5540273 (PLoS ONE, 2017).

Several values for one entry are separate records, joined by “and”; a condition that tells them apart may be missing. Equal values may be shown once. Read-outs that look alike come from different tables or passages of the source.

In one assay the test system is T1, MST1.
T1 construct: gene STK4
The note with it: concentration: 1 μM, replicates: in singlicate, n = 1.

Another assay relates to T2, MST2.
T2 construct: gene STK3
The note with it: concentration: 1 μM, replicates: in singlicate; n = 1.

The subject of another assay is T3, MST3.
T3 construct: gene STK24
The note with it: concentration: 1 μM, replicates: in singlicate, n = 1.

For a further assay, the system named is MST4. Particulars: concentration: 1 μM, replicates: in singlicate, n = 1.
The subject of a further assay is MTOR. Particulars: concentration: 1 μM, replicates: in singlicate, n = 1.
A further assay concerns MUSK. Particulars: concentration: 1 μM, replicates: in singlicate; n = 1.
For the next assay, the system named is MYLK2. The note with it: concentration: 1 μM, replicates: in singlicate, n = 1.
The test system of another assay is MYLK4. The note with it: concentration: 1 μM, replicates: in singlicate, n = 1.
A further assay deals with MYLK. The note with it: concentration: 1 μM, replicates: in singlicate, n = 1.
The test system of the next assay is MYO3A. Particulars: concentration: 1 μM, replicates: in singlicate, n = 1.
In a further assay the test system is MYO3B. The note with it: concentration: 1 μM, replicates: in singlicate, n = 1.
Another assay has as its system T4, NDR1.
T4 construct: gene STK38
Particulars: concentration: 1 μM, replicates: in singlicate, n = 1.

The subject of another assay is NDR2. The note with it: concentration: 1 μM, replicates: in singlicate, n = 1.
The subject of another assay is NEK10. Particulars: concentration: 1 μM, replicates: in singlicate; n = 1.
The test system of the next assay is NEK11. The note with it: concentration: 1 μM, replicates: in singlicate; n = 1.
In another assay the test system is NEK1. The note with it: concentration: 1 μM, replicates: in singlicate, n = 1.
The subject of a further assay is NEK2. The note with it: concentration: 1 μM, replicates: in singlicate, n = 1.
The test system of another assay is NEK3. Particulars: concentration: 1 μM, replicates: in singlicate, n = 1.
The test system of the next assay is NEK4. The note with it: concentration: 1 μM, replicates: in singlicate; n = 1.
In a further assay the test system is NEK5. Particulars: concentration: 1 μM, replicates: in singlicate, n = 1.
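Further: KINOMEscan kinase panel screen.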

With `N#Cc1c(N2CCOCC2)sc(-c2ccn[nH]2)c1-c1ccc(Cl)cc1`, the “%Inh” value in the assay on MST1 was determined as 21%; in the assay with MST2, 0%; in the assay on MST3, 19%; in the assay with MST4, 0%; with MTOR, 0%; in the assay with MUSK, 0%. The “%Inh” value in the assay on MYLK2 turned out to be 8%; in the assay with MYLK4 it was 5%; in the assay with MYLK, 23%; in the assay on MYO3A, 3%; in the assay with MYO3B, 32%; with NDR1, 7%. Besides, the “%Inh” value in the assay with NDR2 is 0%; in the assay on NEK10 it was 4%; with NEK11 it was 0%; in the assay on NEK1, 9%; in the assay with NEK2, 0%; with NEK3 it was 23%. Further, the “%Inh” value in the assay on NEK4 and with NEK5 was 0% each time.
In the case of `O=C(c1ccc(-c2cc(-c3c[nH]nc3-c3ccccn3)ccn2)cc1)N1CCOCC1` [GW812171], the “%Inh” value in the assay on MST1 is reported as 4%; in the assay on MST2, 0%; with MST3 it was 0%; with MST4, 0%; in the assay on MTOR it was 17%; with MUSK it was 0%. Also, the “%Inh” value with MYLK2 is 0%; in the assay with MYLK4, 26%; in the assay with MYLK, 0%; in the assay on MYO3A, 6%; in the assay with MYO3B it was 0%; in the assay with NDR1 it was 44%. The “%Inh” value in the assay on NDR2 is on record as 0%; in the assay on NEK10 it was 18%; in the assay on NEK11, 0%; in the assay with NEK1 it was 0%; in the assay on NEK2 it was 0%; in the assay with NEK3 it was 25%. The “%Inh” value with NEK4 and with NEK5 was 0% throughout.
Turning to `Cn1ccc2ncnc(Oc3ccc(NC(=O)Nc4ccncc4)c(Cl)c3)c21`, the “%Inh” value in the assay on MST1 was 0%; in the assay on MST2 it was 0%; with MST3 it was 0%; in the assay on MST4, 0%; in the assay with MTOR, 11%; in the assay with MUSK, 0%. The “%Inh” value turned out to be 11% with MYLK2; 0% in the assay with MYLK4; 0% with MYLK; 14% with MYO3A; 13% with MYO3B; 0% in the assay on NDR1. Besides, the “%Inh” value came to 17% with NDR2; 14% in the assay on NEK10; 0% in the assay on NEK11; 0% in the assay with NEK1; 0% in the assay with NEK2; 24% with NEK3. Also, the “%Inh” value with NEK4 is on record as 0%; with NEK5, 3%.
For `O=C(Nc1n[nH]c2cc(-c3cccc(F)c3)ccc12)C1CC1` [SB-735464], the “%Inh” value worked out at 11% in the assay on MST1; 0% with MST2; 17% in the assay on MST3; 17% with MST4; 0% with MTOR; 0% in the assay with MUSK. Besides, the “%Inh” value with MYLK2 was found to be 77%; in the assay with MYLK4, 6%; in the assay on MYLK, 2%; with MYO3A, 3%; in the assay on MYO3B, 0%; in the assay on NDR1 it was 25%. In addition, the “%Inh” value worked out at 11% in the assay on NDR2; 0% in the assay on NEK10; 37% in the assay with NEK11; 0% in the assay with NEK1; 0% in the assay with NEK2; 23% with NEK3. Besides, the “%Inh” value amounted to 14% with NEK4 and 0% with NEK5.
Take `O=C(Nc1cccc(-c2nn3ncccc3c2-c2ccnc(Nc3cccc(C(F)(F)F)c3)n2)c1)c1c(F)cccc1F` [GSK299495]: the “%Inh” value in the assay with MST1 turned out to be 9%; with MST2 it was 23%; with MST3, 0%; in the assay with MST4, 0%; with MTOR, 17%; in the assay on MUSK, 26%. The “%Inh” value in the assay on MYLK2 was 0%; with MYLK4, 0%; with MYLK, 11%; in the assay on MYO3A, 41%; with MYO3B it was 4%; in the assay on NDR1, 0%. Besides, the “%Inh” value was 0% with NDR2; 17% in the assay with NEK10; 19% with NEK11; 0% in the assay with NEK1; 0% in the assay on NEK2; 11% in the assay on NEK3. In addition, the “%Inh” value in the assay on NEK4 is given as 0%; in the assay with NEK5, 13%.
In the case of `CSc1ccc(-c2cc3ncnc(SCC(=O)O)c3s2)cc1`, the “%Inh” value in the assay on MST1 is 13%; with MST2 it was 20%; with MST3, 22%; in the assay on MST4, 7%; in the assay with MTOR, 36%; in the assay with MUSK, 0%. Further, the “%Inh” value came to 0% in the assay on MYLK2; 9% in the assay with MYLK4; 0% with MYLK; 0% in the assay on MYO3A; 1% with MYO3B; 1% in the assay on NDR1. The “%Inh” value in the assay on NDR2 amounted to 0%; in the assay on NEK10 it was 26%; with NEK11, 0%; in the assay with NEK1, 2%; in the assay on NEK2 it was 0%; with NEK3, 31%. Besides, the “%Inh” value in the assay on NEK4 and in the assay on NEK5 was 0% in each case.
Regarding `Cl.Cl.Cl.Fc1ccc(-c2ncn(C3CCNCC3)c2-c2ccnc(Nc3ccccc3)n2)cc1` [SB-238039], the “%Inh” value in the assay on MST1 (1 µM) is 82% and 69%; in the assay with MST2, 0%; in the assay on MST3 (1 µM), 12% and 46%; in the assay on MST4 (1 µM), 44% and 0%; in the assay with MTOR (1 µM), 22% and 0%; in the assay on MUSK, 0%. Besides, the “%Inh” value in the assay with MYLK2 (1 µM) was 43% and 30%; in the assay on MYLK4 (1 µM) it was 6% and 0%; with MYLK (1 µM), 0% and 22%; in the assay on MYO3A (1 µM), 4% and 10%; in the assay on MYO3B (1 µM), 20% and 21%; in the assay with NDR1 (1 µM) it was 37% and 6%. Further, the “%Inh” value in the assay with NDR2 (1 µM) was 8% and 0%; in the assay with NEK10, 0%; in the assay on NEK11 it was 0%; in the assay with NEK1 (1 µM), 15% and 0%; in the assay with NEK2 (1 µM) it was 0% and 2%; in the assay on NEK3 (1 µM), 23% and 29%. The “%Inh” value with NEK4 was 0%; in the assay with NEK5 (1 µM) it was 0% and 15%.
Turning to `COCCNC(=O)c1ccc(-c2cc(C(=O)NC3CC3)cc(F)c2C)cc1` [GW868318], the “%Inh” value with MST1 is recorded as 17%; in the assay on MST2, 24%; in the assay with MST3, 3%; with MST4, 38%; in the assay with MTOR, 0%; in the assay with MUSK, 28%. Further, the “%Inh” value worked out at 1% in the assay with MYLK2; 5% with MYLK4; 29% in the assay with MYLK; 5% in the assay on MYO3A; 24% in the assay on MYO3B; 33% in the assay with NDR1. Further, the “%Inh” value is 21% in the assay on NDR2; 3% in the assay on NEK10; 27% with NEK11; 0% in the assay with NEK1; 0% with NEK2; 26% with NEK3. The “%Inh” value came out at 14% with NEK4 and 8% with NEK5.
For `CCCCCc1nc2c(N)ncnc2n1CCCCC` [SKF-97255], the “%Inh” value with MST1, in the assay with MST2, in the assay on MST3, in the assay on MST4, in the assay on MTOR and in the assay with MUSK was 0% each time. In addition, the “%Inh” value in the assay with MYLK2 is given as 6%; with MYLK4, 12%; in the assay on MYLK, 17%; in the assay with MYO3A, 1%; with MYO3B, 10%; in the assay with NDR1, 31%. The “%Inh” value came to 7% in the assay on NDR2; 16% in the assay with NEK10; 0% in the assay on NEK11; 18% with NEK1; 0% in the assay on NEK2; 28% with NEK3. Further, the “%Inh” value in the assay on NEK4 and in the assay on NEK5 was 0% each time.
On to `Cc1cccc(-c2nc(Nc3ccc4ncsc4c3)c3ccccc3n2)n1` [GW867588], for which the “%Inh” value in the assay with MST1 is recorded as 18%; with MST2, 0%; in the assay with MST3, 0%; in the assay with MST4 it was 16%; in the assay on MTOR, 0%; in the assay on MUSK, 0%. The “%Inh” value with MYLK2 is given as 0%; in the assay with MYLK4, 0%; in the assay on MYLK, 0%; with MYO3A, 0%; with MYO3B, 16%; in the assay on NDR1, 14%. Moreover, the “%Inh” value was found to be 4% in the assay on NDR2; 5% in the assay on NEK10; 0% with NEK11; 0% in the assay with NEK1; 0% in the assay on NEK2; 0% in the assay on NEK3. Besides, the “%Inh” value in the assay on NEK4 and in the assay with NEK5 was 0% throughout.
